The whole screen tested about 310,000 compounds, of which about 18,000 (5.8%) were called active. Another 22% or so got no clear call; they are omitted. Calls come from the whole dose curve; as a rule, active = well fitted inhibition curve with a large enough effect; inconclusive = small, poorly fitted or top-dose-only effect, or another doubt; inactive = no such curve, though single readings can be large or run the other way. The sample as a whole holds a higher share of actives than the screen did.
Assay: Primary qHTS for delayed death inhibitors of the malarial parasite plastid, 48 hour incubation
Conditions: P. falciparum luciferase growth in erythrocytes; series mostly up to 28.7 µM; activity change, negative = inhibition: at the top concentration
Method in brief: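 Cell-based growth assay: transgenic P. falciparum expressing firefly luciferase, cultured in red cells within RPMI 1640 containing 0.5% w/v Albumax, 24 mM bicarbonate and gentamycin. A drop in luciferase activity indicates inhibition.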
% is set by controls: 0 for no effect and ±100 for the full control effect; potency is the fitted concentration of half-maximal effect.

Row | SMILES | activity change, negative = inhibition | Potency
1 | O=C(NCc1ccccc1)C1C(=O)N(Cc2ccccc2)C(=O)C1C1(O)CCCC1 (centres undefined) | -29.1% (inactive) | 
2 | COc1cccc(/C(C)=N/Nc2ncc(Cl)cc2Cl)c1 | 113% (inactive) | 
3 | CCOc1ccc(S(=O)(=O)NCCC(=O)N2CCCCCCC2)cc1 | 9.99% (inactive) | 
4 | Cc1csc(NC(=O)CSc2nnc(-c3cccnc3)o2)n1 | 6.46% (inactive) | 
5 | COc1cccc(NC(=O)CN(C)C(=O)CSCc2nc3scc(-c4cccs4)c3c(=O)[nH]2)c1 | 2.18% (inactive) | 
6 | CC(C)c1ccc(OCC(O)Cn2cnc3ccccc32)cc1 (centres undefined) |  | 11.7 µM (active)
7 | O=C(O)CN1CCN(C(c2ccccc2)c2ccccc2)CC1 | -9.74% (inactive) | 
8 | COc1ccc(C2=NS(=O)(=O)N(C)C(C(=O)N(C)Cc3ccccc3)=C2)cc1 | 3.56% (inactive) | 
9 | COCCCC1CCN(C(=O)C2CCC(=O)N(C3CCCCCC3)C2)CC1 (centres undefined) | -6.84% (inactive) | 
10 | Cc1cc(Cl)c2oc(C(=O)NC(C)c3ccncn3)c(C)c2c1 (centres undefined) | 0% (inactive) | 
11 | Cc1ccc(NC(=S)Nc2ccc(F)cc2)cc1 | 6.95% (inactive) | 
12 | COc1ccccc1CNS(=O)(=O)CC12CCC(CC1=O)C2(C)C (centres undefined) | 10.1% (inactive) | 
13 | C=CCn1c(CNS(=O)(=O)c2ccc(Br)cc2)nnc1SC | 68.4% (inactive) | 
14 | COc1cccc(CN2CCN(Cc3ccc4cccc(F)c4n3)CC2CCO)c1 (centres undefined) | -23.9% (inactive) | 
15 | CC1CCc2[nH]c3ccc(C(=O)N(C)CC(=O)Nc4cccc(F)c4)cc3c2C1 (centres undefined) | -27.2% (inactive) | 
16 | COc1ccccc1-n1c(C)nc2cc(C(=O)NCc3ccc4c(c3)OCO4)ccc21 | 14.5% (inactive) | 
17 | CC(=O)NC(=O)c1ccccc1O | -11.5% (inactive) | 
18 | CC(C)(C)c1nc(NCC2CCCO2)c2nnn(Cc3ccccc3)c2n1 (centres undefined) | -0.298% (inactive) | 
19 | Cc1cccn2c(=O)c3cc(C(=O)NCC4CCCO4)c(=N)n(Cc4ccc(F)cc4)c3nc12 (centres undefined) |  | 9.28 µM (active)
20 | COc1cc(NC(=O)c2cccnc2SC)cc(OC)c1 | -7.95% (inactive) | 
21 | O=C(NCC1CCCO1)c1cc2c([nH]c3ccccc32)c(-c2ccc(F)cc2)n1 (centres undefined) |  | 9.28 µM (active)
22 | O=C(NCCCn1ccnc1)c1ccccc1F | 10.2% (inactive) | 
23 | CCSc1nnc(SCC(=O)NNC(=O)c2ccccc2F)s1 | 17.2% (inactive) | 
24 | CC(OC(=O)/C=C/c1ccccc1)C(=O)Nc1ccc(C(N)=O)cc1 (centres undefined) | -13.2% (inactive) | 
25 | COc1ccc(C(=O)NC(=S)N2CCNC(=O)C2CC(=O)OC(C)C)cc1 (centres undefined) | 12.5% (inactive) | 
26 | Cc1nc(-c2ccc(F)cc2)c(CC(=O)N2CCN(S(=O)(=O)c3ccc(F)cc3)CC2)s1 | -11.8% (inactive) | 
27 | CC(C)NC(=O)N1CCN(c2ccncc2S(=O)(=O)N2CCCCC2)CC1 | -10.9% (inactive) | 

Row | SMILES | activity change, negative = inhibition | Potency
28 | CCc1ccccc1NC(=O)/C(=C/c1ccccc1)c1ccccc1 |  | 5.22 µM (active)
29 | COc1ccc(-c2n[nH]c(C)c2-c2ccccc2OC)c(O)c1 |  | 9.28 µM (active)
30 | O=C(NCc1cccs1)c1ccc(CS(=O)Cc2ccccc2Cl)o1 (centres undefined) | 14.7% (inactive) | 
31 | CC12CCC(C(=O)N3CCN(c4ncccn4)CC3)(c3nc4ccccc4nc31)C2(C)C (centres undefined) |  | 11.7 µM (active)
32 | CCN1CCN(c2c(Cl)cccc2NC(=O)c2ccc(Br)o2)CC1 | 0% (inactive) | 
33 | CCCCc1nc(NCc2ccccc2)c(C#N)c2c1CCCC2 |  | 6.57 µM (active)
34 | CN(CC(=O)NCCN1CCOCC1)S(=O)(=O)c1ccc(F)cc1 | -3.21% (inactive) | 
35 | CCOc1cc(/C=C/C(=O)OCC(=O)NCCN2C(=O)CSC2=O)ccc1OCC(C)C |  | 14.7 µM (active)
36 | CC(C)(C)c1ccc(NC(=O)COC(=O)CCc2nc3ccccc3c(=O)[nH]2)cc1 | 36.9% (inactive) | 
37 | CC(OC(=O)CCC(=O)c1ccccc1)C(=O)Nc1ccc(F)cc1 (centres undefined) | -0.871% (inactive) | 
38 | CN1CCc2cc3c(cc2[C@H]1[C@@H]1OC(=O)c2c1ccc1c2OCO1)OCO3 | -8.96% (inactive) | 
39 | CCC(=O)Nc1ccc2c(c1)nc(CCN1CCN(C)CC1)n2C | 8.09% (inactive) | 
40 | Cc1ccc(N(C(=O)c2ccc(CN3CCOCC3)o2)C(C(=O)NCCC(C)C)c2cccs2)c(C)c1 (centres undefined) |  | 10.4 µM (active)
41 | COCCN(Cc1ccccc1)C(=O)Cc1ccc(S(=O)(=O)N2CCOCC2)s1 |  | 10.4 µM (active)
42 | COc1ccc(C)cc1NC(=O)Nc1ccccc1SC | 2.04% (inactive) | 
43 | CC(=O)c1c(C)n(-c2ccc(N(C)C)cc2)c2ccc(OCC(N)=O)cc12 |  | 11.7 µM (active)
44 | COc1cc2c(cc1NC(=O)COC(=O)/C=C/c1ccccc1)oc1ccccc12 | 19.8% (inactive) | 
45 | Cc1ccc(S(=O)(=O)NC(=O)c2cccc(C)c2)cc1 | 9.68% (inactive) | 
46 | O=C(Nc1ccc(F)cc1)C(=O)c1cn(CC(=O)N2CCOCC2)c2ccccc12 | 30.2% (inactive) | 
47 | Cc1cc(NC(=O)CCC(=O)N(CC(=O)NCC2CCCO2)c2ccccc2)no1 (centres undefined) | 3.81% (inactive) | 
48 | COCCNC(=O)c1ccccc1NS(=O)(=O)c1ccc(C)c([N+](=O)[O-])c1 | -2.7% (inactive) | 
49 | CN(C(=O)c1ccccc1)c1nccnc1C#N | -8.71% (inactive) | 
50 | O=C(NC1CCCC1)C1CCN(C(=O)Nc2cccc(Cl)c2)CC1 | -17.9% (inactive) | 
51 | O=C(CN1CCCCCC1)Nc1ccc(Cl)cc1F | 25.3% (inactive) | 
52 | CCOc1cc(C2/C(=C(/O)c3ccc(S(=O)(=O)N4CCCCC4)cc3)C(=O)C(=O)N2CCOC)ccc1O (centres undefined) | 23.4% (inactive) | 
53 | Cc1ccccc1-c1cc(C(=O)NCC2CC2)n(CC2CC(c3cccnc3)=NO2)n1 (centres undefined) | -6.01% (inactive) | 
54 | CCOc1ncccc1C(=O)OCC(=O)N1c2ccccc2CC1C (centres undefined) | 7.69% (inactive) | 

From PubChem BioAssay AID504832 (National Center for Advancing Translational Sciences (NCATS), 2011)
